# In PubChem BioAssay (NCATS):
# Results filed as inconclusive are left out. Values without a mark were called inactive. Active and inactive are the calls of the source. Calls follow the shape of the dose curve; as a rule, active = well fitted curve in the direction sought with a large enough effect; inconclusive = small, poorly fitted or top-dose-only effect, or another doubt; inactive = no such curve, though single readings can be large; an effect the other way counts as inactive or inconclusive.
# Test: Quantitative highthroughput screen to assess conditional lethalithy of NOMO1 cells grown in Human Plasma-Like Medium with dialyzed fetal bovine serum (HPLM+ds) (AID 1963878);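 as to viability: 100% = DMSO wells and 0% = empty wells on each plate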
# Conditions: NOMO1 AML cells in HPLM+ds, CellTiter-Glo viability, 48 h; series mostly up to 45.8 µM; viability: at the top concentration
# Summary of the method: (§1)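 Each medium arm—HPLM with 10% dialyzed FBS, or RPMI1640 with 5 mM glucose and 10% untreated or dialyzed FBS—was screened against an 11-point, 3-fold compound titration for 48 h at 37 °C, with CellTiter-Glo luminescence as endpoint.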
# Also: nearly all actives have a fitted effect of over 35% in size.
# Potency is read from the fitted curve at half-maximal effect.
SMILES,viability,Potency
c1cc2c(cc1[C@H]1OC[C@H]3[C@H]1CO[C@H]3c1ccc3c(c1)OCO3)OCO2,91.6%,
Cc1nc(-c2ccc(-c3ccc(C(=O)N4CCc5cc6c(cc54)C4(CCN(C)CC4)CO6)cc3)c(C)c2)no1,110%,
CC(C)(O)C=CC(=O)[C@](C)(O)[C@H]1[C@H](O)C[C@]2(C)[C@@H]3CC=C4[C@@H](C=C(O)C(=O)C4(C)C)[C@]3(C)C(=O)C[C@@]12C,,209 nM (active)
O=C(O)CNC(=O)c1c(O)c2ccccc2n(Cc2ccccc2)c1=O,100%,
CC(C)(C)[C@]1(O)C[C@@H]2OC(=O)C[C@@]23C(=O)O[C@@H]2OC(=O)[C@H](O)C213 (stereo partly drawn),93.2%,
COc1ccc(CC2NCCc3cc(OC)c(OC)cc32)cc1OC (stereo not drawn),101%,
C[C@@]12OC(=O)[C@]1([C@@H](O)[C@@H]1C=CCCC1)NC(=O)[C@H]2CCCl,,166 nM (active)
CCOC(=O)c1cncn1[C@H](C)c1ccccc1,99.7%,
C[C@]12Cc3cn[nH]c3C[C@@H]1CC[C@@H]1[C@H]2CC[C@@]2(C)[C@H]1CC[C@]2(C)O,100%,
C[C@]12CCC(=O)C(O)=C1CC[C@@H]1[C@H]3CCC(=O)[C@@]3(C)CC[C@@H]12,84.6%,
CC1=NN=C(c2ccc(N)cc2)c2cc3c(cc2C1)OCO3,89.2%,
Cc1c(N)nc([C@H](CC(N)=O)NC[C@@H](N)C(N)=O)nc1C(=O)N[C@H](C(=O)N[C@@H](C)[C@H](O)[C@@H](C)C(=O)N[C@@H](C(=O)NCCc1nc(-c2nc(C(=O)NCCC[S+](C)C)cs2)cs1)[C@@H](C)O)C(O[C@H]1O[C@H](CO)[C@H](O)[C@@H](O)[C@@H]1O[C@H]1O[C@H](CO)[C@@H](O)[C@H](OC(N)=O)[C@H]1O)c1cnc[nH]1 (stereo partly drawn),,935 nM (active)
O=[N+]([O-])c1ncc[nH]1,89%,
O=C(NCC1CCOCC1)c1cnc(Nc2ccc(Cl)cc2Cl)nc1C(F)(F)F,102%,
CC(O)=C(C#N)C(=O)Nc1cc(Br)ccc1Br,91.7%,
CC(C)CC(N(C)C)C1(c2ccc(Cl)cc2)CCC1 (stereo not drawn),91%,
O=C1C=CC[C@@H]2[C@H]3CCCN4CCC[C@@H](CN12)[C@@H]34,110%,
C[C@](O)(CS(=O)(=O)c1ccc(F)cc1)C(=O)Nc1ccc(C#N)c(C(F)(F)F)c1,114%,
C[C@H]([C@H](O)CCC(C)(C)O)[C@H]1CC[C@@]2(O)C3=CC(=O)[C@@H]4C[C@@H](O)[C@@H](O)C[C@]4(C)[C@@H]3CC[C@]12C,108%,
C#C[C@]1(O)C=C[C@@H]2[C@@H]3CCC4=CC(=O)CC[C@@H]4[C@H]3CC[C@@]21CC,98.3%,
CCOC(=O)c1c(C(C#N)=CN)c2ccc(Cl)c(Cl)c2n1C,112%,
C[C@]12CC[C@H]3[C@@H](CCC4=CC(=O)CC[C@@]43C)[C@H]1CC[C@H]2O,106%,
CN(C)CCN(C)CCc1ccc(Cl)c(Cl)c1,93.5%,
C[C@]12CC[C@H](O)CC1=CC[C@H]1[C@H]3CCC(=O)[C@@]3(C)CC[C@@H]12,83.7%,
C[C@]12CC[C@H]3[C@@H](CCC4=CC(=O)CC[C@@]43C)[C@H]1CC[C@H]2OC(=O)CCC1CCCC1,101%,
CC[C@@H]1[C@@H](C)O[C@@](O)([C@@H](C)[C@H](O)[C@H](C)[C@H]2OC(=O)C=CC=C[C@@H](C)[C@@H]([C@@H](C)[C@@H](O)[C@H](C)[C@@]3(O)C[C@H](O[C@H]4C[C@H](O)[C@H](O)[C@H](C)O4)[C@H](CC)[C@@H](C)O3)OC(=O)C=CC=C[C@@H]2C)C[C@H]1O[C@H]1C[C@H](O)[C@H](O)[C@H](C)O1,,2960 nM (active)

# Test: Quantitative highthroughput screen to assess conditional lethalithy of P12 Ichikawa cells grown in Human Plasma-Like Medium with dialyzed fetal bovine serum (HPLM+ds) (AID 1963879)
# Conditions: ATP luminescence, 48 h; Potency: viability; series mostly up to 45.8 µM; viability: at the top concentration
# Summary of the method: as §1
SMILES,Potency,viability
O=c1[nH]c2ccc(Cl)cc2c(N[C@@H]2CN3CCC2CC3)c1-c1nc2ccccc2[nH]1,469 nM (active),
Oc1ccc2c3c1O[C@H]1c4[nH]c5c(c4C[C@@]4(O)[C@@H](C2)N(CC2CC2)CC[C@]314)C[C@@]1(O)[C@H]2Cc3ccc(O)c4c3[C@@]1(CCN2CC1CC1)[C@H]5O4,,99.6%
C[C@]12CCC(=O)C(O)=C1CC[C@@H]1[C@H]3CCC(=O)[C@@]3(C)CC[C@@H]12,,97.7%
C[C@H]1CCCC=CC2C[C@H](O)C[C@@H]2[C@H](O)C=CC(=O)O1 (stereo partly drawn),37.2 nM (active),
CC(O)=C(C#N)C(=O)Nc1cc(Br)ccc1Br,,101%
CC(N[C@H]1C[C@H]1c1ccccc1)c1ccc2c(c1)OCCO2 (stereo partly drawn),,97.7%
COc1ccc2c(c1)[C@]13CCCCC1C(C2)N(C)CC3 (stereo partly drawn),,93.9%
CCOC(=O)c1c(C(C#N)=CN)c2ccc(Cl)c(Cl)c2n1C,,99.3%
C[C@]12CC[C@H]3[C@@H](CCC4=CC(=O)CC[C@@]43C)[C@H]1CC[C@H]2O,,103%
C[C@]12CC[C@H](O)CC1=CC[C@H]1[C@H]3CCC(=O)[C@@]3(C)CC[C@@H]12,,97.1%
NC1=NC(=O)N2CC12 (stereo not drawn),7430 nM (active),
C=C1C[C@H]2[C@H]3CCC(=O)[C@@]3(C)CC[C@@H]2[C@@]2(C)C=CC(=O)C=C12,,83.4%
